These results are taken from PubChem BioAssay (NCATS).

Several values for one entry are separate records, joined by “and”; a condition that tells them apart may be missing. Identical values can stand only once. Records with an inconclusive call do not appear. Activity calls are given as the source filed them. Calls follow the shape of the dose curve; as a rule, active = well fitted curve in the direction sought with a large enough effect; inconclusive = small, poorly fitted or top-dose-only effect, or another doubt; inactive = no such curve, though single readings can be large; an effect the other way counts as inactive or inconclusive.

Experiment [1] in a line: qHTS Screen of the MIPE 4.0 Collection Against Ewings Sarcoma (TC32) (AID 1259256). Also: nearly all actives have a fitted effect of over 45% in size. The method, boiled down: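 Viability screen: 48 h incubation at 37C, 95% humidity, 5% CO2 with serially titrated compound, followed by CellTiter-Glo readout.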
For orientation: qHTS replaces the single test concentration by a dilution series.

Experiment [2] is described as follows: P-glycoprotein substrates identified in KB-8-5-11 adenocarcinoma cell line, qHTS therapeutic library screen (AID 1346987). Also: nearly all actives have a fitted effect of over 65% in size. A digest of the protocol:
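Human cervical adenocarcinoma KB-8-5-11 cells, selected in colchicine to over-express P-gp and assayed without it, were exposed for 72 h to titrated compounds. An ATP-based luminescent viability signal gave AC50.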

A short description of experiment [3]: NS1 protein of Zika virus - qHTS assay to identify small molecule inhibitors in human HEK 293 cells (AID 1347053). Also: nearly all actives have a fitted effect of over 55% in size. A digest of the protocol: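 Read-out is a two-antibody TR-FRET for ZIKV NS1, normalized between uninfected cells and infected cells. Compound added 1 h before MR766 infection at MOI 0.5; human HEK 293 cells incubated 24 h, 37 C.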
The nature of experiment [4]: qHTS of pediatric cancer cell lines to identify multiple opportunities for drug repurposing: Primary screen for TC32 cells (AID 1347089). Also: nearly all actives have a fitted effect of over 60% in size. A digest of the protocol: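 Measured quantity: luminescence from CellTiter-Glo, reflecting metabolically active TC32 cells following 48 h of compound. Curves came straight from multi-point titrations, with 8 or 11 points in primary and 11 in confirmatory screening.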

Experiment [5] is described as follows: qHTS of pediatric cancer cell lines to identify multiple opportunities for drug repurposing: Primary screen for DAOY cells (AID 1347090). Also: nearly all actives have a fitted effect of over 55% in size. The method, boiled down:
(§1)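 Viability measured as metabolically active cells via CellTiter-Glo luminescence following 48 hours of compound exposure, 11-point dilutions in confirmatory testing. 500-1,000 cells/well plated 5 hours before dosing; controls were DMSO and 2.3 µM bortezomib.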

The nature of experiment [6]: qHTS of pediatric cancer cell lines to identify multiple opportunities for drug repurposing: Primary screen for SJ-GBM2 cells (AID 1347091). The method, boiled down:
as §1

Experiment [7] is described as follows: qHTS of pediatric cancer cell lines to identify multiple opportunities for drug repurposing: Primary screen for A673 cells (AID 1347092). Also: nearly all actives have a fitted effect of over 45% in size. The method, boiled down: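 Cells are plated, rested 5 h, dosed by pintool, incubated 48 h, then lysed with CellTiter-Glo and read by luminescence. DMSO is the neutral control; bortezomib at 2.3 uM final is the positive control.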

Experiment [8] in a line: qHTS of pediatric cancer cell lines to identify multiple opportunities for drug repurposing: Primary screen for SK-N-MC cells (AID 1347093). The method, boiled down: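 Metabolically active cells were quantified by ATP-dependent luminescence (CellTiter-Glo, 15 min at room temperature) following 48 h treatment. Cells had been plated at 500-1,000 per well and settled for 5 h beforehand.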

The nature of experiment [9]: qHTS of pediatric cancer cell lines to identify multiple opportunities for drug repurposing: Primary screen for BT-37 cells (AID 1347094). A digest of the protocol:
(§2)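 Phenotypic viability qHTS, 48 h compound exposure, CellTiter-Glo luminescence read-out; multi-concentration dosing so that potency and efficacy derive directly from the primary screen's curves.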

Experiment [10] is described as follows: qHTS of pediatric cancer cell lines to identify multiple opportunities for drug repurposing: Primary screen for NB-EBc1 cells (AID 1347095). A digest of the protocol:
as §2

Experiment [11] in a line: qHTS of pediatric cancer cell lines to identify multiple opportunities for drug repurposing: Primary screen for U-2 OS cells (AID 1347096). Also: nearly all actives have a fitted effect of over 50% in size. The method, boiled down:
(§3)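 Viability after 48 h compound treatment at 37C, 500-1,000 cells/well, read as ATP luminescence with CellTiter-Glo. Primary screens used 11-point (MIPE, 0.78 nM-46 µM) or 8-point (NPC, 0.59 nM-46 µM) final concentrations; follow-up screens used 11-point dilutions.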

The nature of experiment [12]: qHTS of pediatric cancer cell lines to identify multiple opportunities for drug repurposing: Primary screen for Saos-2 cells (AID 1347097). Also: nearly all actives have a fitted effect of over 40% in size. A digest of the protocol:
as §2

Experiment [13] is described as follows: qHTS of pediatric cancer cell lines to identify multiple opportunities for drug repurposing: Primary screen for NB1643 cells (AID 1347099). Also: nearly all actives have a fitted effect of over 50% in size. A digest of the protocol:
as §2

Experiment [14] is described as follows: qHTS of pediatric cancer cell lines to identify multiple opportunities for drug repurposing: Primary screen for LAN-5 cells (AID 1347100). A digest of the protocol:
as §3

Experiment [15] can be described thus: qHTS of pediatric cancer cell lines to identify multiple opportunities for drug repurposing: Primary screen for SK-N-SH cells (AID 1347098). Also: nearly all actives have a fitted effect of over 65% in size. A digest of the protocol: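 Cells (500-1,000/well) rested 5 h, then received compounds for 48 h; metabolically active cells were measured by CellTiter-Glo luminescence. Final concentrations spanned up to 46 µM (MIPE, 11-point) or 0.59 nM-46 µM (NPC, 8-point) in primary screens, 11-point in follow-ups.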

Experiment [16] in a line: P-glycoprotein substrates identified in KB-3-1 adenocarcinoma cell line, qHTS therapeutic library screen (AID 1346986). Also: nearly all actives have a fitted effect of over 60% in size.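 Also: potency is for cytotoxicity meaning loss of cell viability.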 A digest of the protocol: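 Viability by CellTiter-Glo after 72 h compound exposure at 37 degree C, 5% CO2. Cytotoxic call: curve class -1.1 to -2.4, maximum response >50%, AC50 < 10 uM, compared across KB-3-1 and P-gp-overexpressing KB-8-5-11.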
Potency is read from the fitted curve at half-maximal effect.

For the molecule `Cc1cc(-c2nnc3n2CCCCC3)c(C)n1-c1ccccc1`, the Potency in [1] was 18700 nM (active). The Potency result in experiment [2], in experiment [3], in experiment [4], in experiment [5], in experiment [6] and in experiment [7] was “inactive” throughout. The Potency result in experiment [8], in experiment [9], in [10], in experiment [11], in experiment [12] and in [13] was “inactive” in each case. The Potency entry in experiment [14] was “inactive”.

Take `C=CC(=O)Nc1ccc2ncnc(Nc3ccc(OCc4cccc(F)c4)c(Cl)c3)c2c1`: the Potency was 833 nM (active) in [1]; 23.5 µM (active) and 16.4 µM (active) in experiment [2]; 10500 nM (active) in experiment [3]; 4660 nM (active) in experiment [4]; 46.9 nM (active) in experiment [5]; 29.6 nM (active) in experiment [6]. The Potency in experiment [7] was 1 nM (active); in experiment [8], 16.6 nM (active); in [9], 15.3 nM (active); in experiment [10] it was 52.6 nM (active); in experiment [11] it was 5900 nM (active); in [12], 29.6 nM (active). In addition, the Potency is 171 nM (active) in [15], 74.3 nM (active) in experiment [13] and 1 nM (active) in experiment [14].

Consider `CC(=O)N1CCN(c2ccc(OCc3nn(C)c(C)c3-c3cccc4c(CCCOc5cccc6ccccc56)c(C(=O)O)n(Cc5cccnc5)c34)cc2)CC1`, for which the Potency in [1] is 743 nM (active); in experiment [5] it was 118 nM (active); in [6] it was 1050 nM (active); in experiment [8], 23.5 nM (active); in [9], 485 nM (active); in experiment [10], 418 nM (active). Moreover, the Potency is 3720 nM (active) in [11]; 3720 nM (active) in experiment [12]; 3830 nM (active) in experiment [15]; 209 nM (active) in experiment [13]; 148 nM (active) in [14]. Further, the Potency entry in [16], in [2] and in experiment [3] was “inactive” in each case.

Take `CC1=C(C(=O)Nc2cc3cn[nH]c3cc2F)C(c2ccc(Cl)cc2F)N=C(c2ccnc(Cl)c2)N1` (stereo unspecified): the Potency in experiment [1] is 16600 nM (active); in experiment [16], 20600 nM (active); in [6], 5900 nM (active); in experiment [8] it was 11800 nM (active); in [9], 24300 nM (active); in experiment [10], 10500 nM (active). Further, the figures for the Potency in experiment [12], in [15] and in experiment [14] were 5900 nM (active), 19200 nM (active) and 9350 nM (active), respectively. Moreover, the Potency result in [3] and in experiment [11] was “inactive” throughout.

On to `N#CC(=Cc1ccc(O)c(O)c1)C(=O)NCc1ccccc1`, for which the figures for the Potency in experiment [1], in experiment [8] and in experiment [10] were 20900 nM (active), 14800 nM (active) and 23500 nM (active), respectively. Moreover, the Potency entry in [16], in experiment [2], in experiment [3] and in experiment [11] was “inactive” each time.

Consider `CN(C)c1ccc(C(=O)NCCCCCCC(=O)NO)cc1`, for which the Potency in [1] is 296 nM (active); in [2] it was 3.72 µM (active); in experiment [4] it was 2620 nM (active); in experiment [5], 2350 nM (active); in experiment [6], 743 nM (active); in [7], 1180 nM (active). Also, the Potency was 332 nM (active) in experiment [8]; 153 nM (active) in experiment [9]; 469 nM (active) in [10]; 1180 nM (active) in experiment [11]; 118 nM (active) in experiment [12]; 2410 nM (active) in [15]. Also, the Potency in [13] was 296 nM (active); in [14] it was 132 nM (active). In addition, in [3], the Potency result is “inactive”.

For `C=C1C(=CC=C2CCC[C@]3(C)[C@@H]([C@H](C)CCCC(C)(C)O)CC[C@@H]23)C[C@@H](O)C[C@@H]1O`, the Potency in [1] is 3720 nM (active); in [4], 16500 nM (active); in experiment [5], 4690 nM (active); in experiment [6] it was 13200 nM (active); in experiment [7], 1480 nM (active); in experiment [8] it was 1480 nM (active). The Potency was 6850 nM (active) in experiment [9]; 2960 nM (active) in experiment [10]; 18700 nM (active) in experiment [11]; 14800 nM (active) in experiment [12]; 3830 nM (active) in experiment [15]; 2350 nM (active) in experiment [13]. Also, in experiment [14], the Potency is 1660 nM (active). In addition, the Potency entry in experiment [2] and in experiment [3] was “inactive” each time.
